Laboratory results published in PubChem BioAssay (NCI).
This is part of a sample that, as a whole, favours compounds with a hit. Of some 79,000 tested, about 15% had one in any assay. Cut-off read from the data, not from the text of the source: active = growth inhibition above about 70%; inactive = the rest.

Assays:
[1] = NCI Yeast Anticancer Drug Screen. Data for the rad50 strain (AID 155);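 note: 0% = growth of vehicle-only cultures of the same strain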; conditions: S. cerevisiae rad50 strain growth inhibition; at 50.0 µM; hits give high values
Outline: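 Genetically altered yeast (DNA repair pathway); compound treatment; growth inhibition vs vehicle ctrl.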

[2] = NCI Yeast Anticancer Drug Screen. Data for the mec2-1 strain (AID 157); conditions: S. cerevisiae mec2-1 strain, at 50.0 µM, hits give high values
Outline: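 mec2-1 yeast strain, carrying an alteration in DNA damage repair or cell cycle control, was exposed to compounds; growth inhibition was measured relative to vehicle-treated controls.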

[3] = NCI Yeast Anticancer Drug Screen. Data for the sgs1 mgt1 strain (AID 161);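 note: 0% = growth of cultures given vehicle only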; conditions: S. cerevisiae sgs1 mgt1 strain, at 50.0 µM, hits give high values
Outline: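 Percent growth inhibition was derived by comparing compound-exposed mutant yeast with vehicle-exposed cultures. The strain carries alterations in DNA damage repair.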

[4] = NCI Yeast Anticancer Drug Screen. Data for the cln2 rad14 strain (AID 165);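 note: 0% = growth equal to vehicle treated cultures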; conditions: S. cerevisiae cln2 rad14 strain, at 50.0 µM, hits give high values
Outline: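 Yeast carrying cln2 and rad14 alterations (cell cycle control and DNA damage repair) were exposed to compounds. Growth inhibition was measured against vehicle-treated controls.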

[5] = NCI Yeast Anticancer Drug Screen. Data for the bub3 strain (AID 167); conditions: S. cerevisiae bub3 mutant strain, at 50.0 µM, hits give high values
Outline: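 Yeast carrying a defined mutation is treated with each compound, and growth is compared with that of vehicle-exposed cells to give inhibition.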

[6] = NCI Yeast Anticancer Drug Screen. Data for the mlh1 rad18 strain (AID 175); conditions: S. cerevisiae mlh1 rad18 strain growth inhibition; at 50.0 µM; hits give high values
Outline: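 Growth inhibition of the yeast strain was measured after compound exposure and expressed relative to vehicle-treated controls. The strain carries defined defects in DNA damage repair.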

Measured: growth inhibition

O=C(COc1ccc(Cl)c(Cl)c1)Nc1cccc(S(=O)(=O)F)c1
inactive: [1] 29.4% | [2] 10.4% | [3] -2.45% | [4] -10.8% | [5] 13.1% | [6] 19.4%

COC(=O)C1C(c2ccc(-c3ccccc3)cc2)N1C1CCCCC1 (configuration not stated)
inactive: [1] 7.7% | [2] 19.8% | [3] 2.9% | [4] -2.05% | [5] -4% | [6] 1.85%

Nc1n[nH][nH]c1=O
inactive: [1] -29.5% | [2] -26.1% | [3] -13.9% | [4] -20.4% | [5] -0.7% | [6] -12.1%

CN1CC(NC(=O)N(CCCl)N=O)CC2c3cccc4c3c(cn4N=O)CC21 (configuration not stated)
inactive: [1] 17.8% | [2] 10.6% | [3] 21.4% | [4] 18.6% | [5] -3.7% | [6] 52.1%

S=c1[nH]c2ccccc2[nH]1.[Zn+2]
inactive: [1] 13.2% | [2] 10.3% | [3] 18.2% | [4] 10.2% | [5] -21.4% | [6] -5.35%

COC(=O)Nc1nc2ccccc2[nH]1
inactive: [1] -18.6% | [2] -4.4% | [3] -13% | [4] 4.2% | [5] 2.45% | [6] 7.15%

Cc1ccc(S(=O)(=O)F)cc1
inactive: [1] 10.4% | [2] -8.7% | [3] 2.1% | [4] -14.7% | [5] -1.3% | [6] 9.5%
